Most compounds without a hit are left out; they make up all but 5.3% or so of the library.
IMPase Li inh – cell-permeable IMPase inhibitors with lithium potentiation; Potency, µM (top dose mostly 59.4 µM), hits mostly inhibitors; AID 1457; 210,000 compounds, 0.35% hits; CHO-M1 cells, IP1 TR-FRET (IP-One), carbachol + lithium;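 further: IP1 builds up when IMPase is blocked and the TR-FRET signal falls; nearly all actives have a fitted effect of over 50% in size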
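Concentration–response in CHO-M1 cells, lithium-potentiated; 30 min at 37C. IP1 detected by competitive TR-FRET after 10 min lysis at RT. Hill-fitted AC50.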
IMPase cell inh – membrane-permeable compound that blocks inositol monophosphatase; CHO-M1 cells, IP1 accumulation, HTRF TR-FRET ratio; 120,000 tested, under 10 active; inhibition (IP1 accumulation), % at 46.1 µM; active means well fitted curve in the direction sought with a large enough effect in the signal ratio, not every such curve was filed as active; inconclusive means small, poorly fitted or top-dose-only effect, or a change in a side signal; inactive means no such curve, though single readings can be large or run the other way; the % refers to the signal ratio;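 further: cells stimulated with carbachol in lithium chloride buffer; higher means more IMPase inhibition seen as more IP1 and lower FRET ratio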
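CHO-M1 cells (CHO stably expressing M1 receptor), compound up to 46 uM final, stimulated with carbachol (50 uM as added) in buffer with 50mM LiCl, pH 7.4, 30 min at 37C. Cytosolic IP1 read by TR-FRET; AC50 from Hill fits.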
PNC inhibitor – inhibitors of perinucleolar compartment assembly; AID 2417; PC3M PTB-GFP, PNC prevalence imaging, 16 h; active compounds read low; 140,000 compounds, 3.1% hits; activity change (PNC), negative = inhibition, % at 10 µM;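 active means readout at or below -70, meaning at least 70% loss of cells showing the perinucleolar compartment, a nuclear body marking cancer cells; inconclusive means readout between -30 and a set limit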
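Read-out is percentage of cells bearing a perinucleolar compartment, from automated 20x imaging of fixed, Hoechst-stained PC3M PTB-GFP cells. Cells were seeded 4 h, then exposed 16 h to compound (23 nl of library stock) in duplicate plates.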
12-hLO inh – 12-hLO (ALOX12) enzyme inhibition. purified 12-hLO, xylenol orange hydroperoxide absorbance. Potency, µM (top dose mostly 57.1 µM), actives largely listed as inhibitors. 150,000 compounds, 0.12% hits. AID 1452; further: nearly all actives have a fitted effect of over 55% in size
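Lipoxygenase turnover measured by absorbance at 573 and 405 nm after Fe-XO development. Human 12hLO 150 nM, arachidonate 40 uM, pH 7.0 Hepes buffer with detergent; 15 min compound preincubation, 30 min reaction.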
15-hLO-2 inh – blocks human 15-lipoxygenase 2 activity; Potency, µM (doses to about 57.1 µM), most hits filed as inhibitors; AID 881; purified 15hLO-2, xylenol orange hydroperoxide absorbance; 110,000 compounds, 0.56% hits; further: nearly all actives have a fitted effect of over 60% in size
Target sequence (O15296 whole entry, looked up): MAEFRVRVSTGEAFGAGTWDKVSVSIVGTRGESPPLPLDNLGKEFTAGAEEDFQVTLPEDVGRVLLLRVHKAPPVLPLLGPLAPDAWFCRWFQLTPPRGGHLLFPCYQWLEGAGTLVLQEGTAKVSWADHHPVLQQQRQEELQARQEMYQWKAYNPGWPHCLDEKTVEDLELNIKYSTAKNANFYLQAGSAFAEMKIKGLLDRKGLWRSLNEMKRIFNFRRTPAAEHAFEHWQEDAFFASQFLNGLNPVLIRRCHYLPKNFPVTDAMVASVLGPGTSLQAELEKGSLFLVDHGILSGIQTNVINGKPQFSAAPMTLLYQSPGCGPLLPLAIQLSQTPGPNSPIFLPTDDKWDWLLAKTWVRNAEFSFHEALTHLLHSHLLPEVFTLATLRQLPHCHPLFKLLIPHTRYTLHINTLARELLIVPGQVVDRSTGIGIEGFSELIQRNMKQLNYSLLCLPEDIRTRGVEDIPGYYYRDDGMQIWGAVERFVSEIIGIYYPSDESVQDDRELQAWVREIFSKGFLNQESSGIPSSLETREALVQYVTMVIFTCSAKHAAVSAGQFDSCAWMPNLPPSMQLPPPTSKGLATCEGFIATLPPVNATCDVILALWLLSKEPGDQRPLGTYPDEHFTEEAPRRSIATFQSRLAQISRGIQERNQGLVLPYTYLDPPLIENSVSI
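Enzyme 50 nM, AA 45 uM, 25 mM Hepes pH 7.5 + 0.01% Triton X-100; cpd preinc 15 min RT, rxn 90 min RT; stop/detect with 200 uM XO + 300 uM Fe(II) in 50 mM H2SO4, 30 min; A573/A405.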
HPGD inh – inhibitors of human 15-hydroxyprostaglandin dehydrogenase (HPGD). 150,000 compounds, 4.3% hits. Potency, µM, most hits filed as inhibitors. P15428. purified HPGD, NADH fluorescence kinetic, PGE2 substrate; active means well fitted inhibition curve with a large enough effect, not every such curve was filed as active; inconclusive means small, poorly fitted or top-dose-only effect, or another doubt; inactive means no such curve, though single readings can be large or run the other way
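NADH formation kinetics: reaction with 30 uM PGE2 and 1 mM NAD+ (final), 20 nM enzyme, Tris-HCl pH 8 with Tween 20, after 15 min compound preincubation at room temperature. Fluorescence change, last versus first of five reads.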
Of the large screens only hits and unclear results are named; the others gave an inactive call. Unless noted, the call rests on the fitted dose curve; in most records, active means well fitted curve in the direction sought with a large enough effect; inconclusive means small, poorly fitted or top-dose-only effect, or another doubt; inactive means no such curve, though single readings can be large; an effect the other way counts as inactive or inconclusive.

N#CCCn1cc(/C=N/NC(=O)c2ccncc2)c(-c2ccc(F)cc2)n1	none (no result: 15-hLO-2 inh)
NC(=O)/N=N/C(N)=O	HPGD inh 10µM (no result: IMPase cell inh, PNC inhibitor)
Cc1[nH]c2ccc(C(=O)N3CCCCC3)cc2c1C	none (no result: IMPase cell inh, PNC inhibitor, 12-hLO inh, 15-hLO-2 inh, HPGD inh)
NCCC[C@@H](CC(=O)N[C@@H]1CCNC[C@H]1C(=O)N[C@H](CC(=O)N[C@@H](CCC(=O)O)CC(=O)O)Cc1c[nH]c2ccccc12)NC(=O)C[C@H](Cc1c[nH]c2ccccc12)NC(=O)[C@@H]1CNCC[C@H]1N	none (no result: IMPase cell inh, PNC inhibitor, 15-hLO-2 inh)
O=S(=O)(N/N=C/c1ccc(N2CCOCC2)cc1)c1ccc(Br)cc1	none (no result: IMPase cell inh, PNC inhibitor, 12-hLO inh, 15-hLO-2 inh, HPGD inh)
COc1cccc(CN2CCNC(=O)C2CC(=O)NCc2cc(C(C)C)no2)c1 (configuration not stated)	none (no result: IMPase cell inh, PNC inhibitor, 12-hLO inh, 15-hLO-2 inh, HPGD inh)
Nc1c(N2CCCCC2)c(=O)[nH]c(=O)n1-c1ccccc1	PNC inhibitor -84
C=CCNC(=O)c1ccccc1NC(=O)c1ccccc1SC	none (no result: IMPase cell inh, PNC inhibitor, 12-hLO inh, 15-hLO-2 inh, HPGD inh)
CCOc1cc(N2CCOCC2)c(OCC)cc1NC(=O)COc1ccc2ccc(=O)oc2c1	none (no result: 15-hLO-2 inh)
c1nnc(NC2=NCCCCC2)s1	none
c1ccc(-c2cc3c(nn2)CCc2nonc2-3)cc1	PNC inhibitor -102
CCOCCCNc1nc(=S)[nH]c2cc(OC)c(OC)cc12	none
c1ccc(-c2nnc(CSc3nncs3)o2)cc1	PNC inhibitor inconclusive, HPGD inh 25µM
Cc1cc(S(=O)(=O)Nc2ccc(C(=O)O)cc2)c(C)c(S(=O)(=O)c2ccc(Cl)cc2)c1	none (no result: IMPase Li inh, PNC inhibitor, 12-hLO inh, 15-hLO-2 inh, HPGD inh)
O=C(C1CCN(S(=O)(=O)N2CCCCC2)CC1)N1CCCCC1	HPGD inh 20µM (no result: IMPase cell inh, 15-hLO-2 inh)
COc1ccc(Nc2ncnc3c2cnn3Cc2ccccc2)cc1	HPGD inh 22.4µM
CCn1c(O)c(N=NC(=O)CNC(=O)c2ccco2)c2ccccc21	none (no result: 15-hLO-2 inh)
CN(c1cccc(NC(=O)CN(c2cccc(Cl)c2)S(=O)(=O)c2ccc(Cl)cc2)c1)S(C)(=O)=O	PNC inhibitor inconclusive (no result: 15-hLO-2 inh)
Cc1ccc(C(=O)c2ccc([N+](=O)[O-])cc2)cc1	none
CC(C)CCNC(=O)NC(=O)COC(=O)C1CCN(S(=O)(=O)c2ccccc2F)CC1	PNC inhibitor inconclusive (no result: 15-hLO-2 inh)
Cc1nc(=O)c(-c2ccccc2)c(C)n1-c1cccc(C(=O)O)c1	PNC inhibitor -101 (no result: IMPase Li inh, HPGD inh)
Cc1ccc2[nH]c(=O)c3cc(C(=O)N(C)Cc4ccco4)sc3c2c1	HPGD inh inconclusive
COc1ccccc1-c1nc(N(C)C)c2ccccc2n1	none (no result: IMPase cell inh, PNC inhibitor, 12-hLO inh, HPGD inh)
O=C(c1cc(-c2ccco2)on1)N1CCOCC1	none
O=C(NCc1ccco1)c1ccc(N2CCCCC2)c([N+](=O)[O-])c1	PNC inhibitor inconclusive, HPGD inh 32µM (no result: IMPase cell inh, 15-hLO-2 inh)
COc1cccc(Cn2c(-c3nonc3N)nc3ccccc32)c1	PNC inhibitor -111
CCOc1ccc(Cn2nnc(C(=O)NCc3ccc(OC)cc3)c2N)cc1	IMPase Li inh 11.2µM, IMPase cell inh inconclusive (no result: 15-hLO-2 inh)
COCCN1CN(S(=O)(=O)c2ccccc2)c2nc3ccccc3nc21	PNC inhibitor -117, HPGD inh inconclusive
COc1cc(Cn2c(-c3nonc3N)nc3ccccc32)ccc1C	PNC inhibitor inconclusive
Cc1ccc(Cl)c(OCC(=O)OCC(=O)NC2CCCc3ccccc32)c1 (configuration not stated)	none (no result: 15-hLO-2 inh)
COc1cccc(CNc2cccc3cccnc23)c1O	PNC inhibitor -94, HPGD inh 32µM
N#Cc1cc(S(=O)(=O)c2ccccc2)c(N)[nH]c1=O	PNC inhibitor -113, HPGD inh inconclusive
Cc1ccc(C(=O)NC(C)c2ccccc2)o1 (configuration not stated)	HPGD inh 22µM (no result: 15-hLO-2 inh)
CCOc1ccc(/C=C2\SC(N3CCc4ccccc4C3)=NC2=O)cc1	HPGD inh 22µM (no result: IMPase cell inh, 15-hLO-2 inh)
COCc1oc2ccc(NS(=O)(=O)c3ccc(C)cc3)cc2c1C(=O)OC	none (no result: IMPase Li inh, PNC inhibitor, 12-hLO inh, 15-hLO-2 inh, HPGD inh)
Cc1ccc2[nH]c3c(c2c1)CCCC3C(N)=O (configuration not stated)	none (no result: 15-hLO-2 inh)
CCC(C)NC(=O)C1CCC(=O)N(c2ccc3c(c2)OCO3)C1c1ccc(OC)cc1 (configuration not stated)	none

From PubChem BioAssay
